Test results as given in PubChem BioAssay AID1159580 (chemical genetic matrix, 2015).
Among all 5,500 compounds or so, about 2,000 (36%) were called active. About 18% were inconclusive and are not listed. No stated cut-off is given here; in the data, active means normalized growth mostly below about 0.91 (no sharp cut-off); inconclusive means no clear call, values can overlap the other calls; inactive means mostly above about 0.92. Some of the results follow.

Assay: chemical genetic growth profiling, strain panel (AID 1159580);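 further: tested at 20 µM; growth read once vehicle control cultures reached saturation at 30 °C; 1 = growth at the plate median or of vehicle wells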
Settings: S. cerevisiae deletion strains, growth OD
[1] = locus YDL101C, strain DUN1, stronger effect = lower value
[2] = locus YHR030C, strain SLT2, stronger effect = lower value

Measured: normalized growth

O=C(Oc1ccc(F)cc1)c1cccs1
inactive: locus YAL013W, strain DEP1, stronger effect = lower value 1.01 | locus YBR229C, strain ROT2, stronger effect = lower value 1.01 | [1] 1.03 | locus YDR150W, strain NUM1, stronger effect = lower value 0.941 | locus YEL061C, strain CIN8, stronger effect = lower value 1 | locus YGR078C, strain PAC10, stronger effect = lower value 1.01 | [2] 0.987 | locus YHR087W, strain rtc3, stronger effect = lower value 0.992 | locus YJR043C, strain POL32, stronger effect = lower value 1.03 | locus YJR075W, strain HOC1, stronger effect = lower value 0.986 | locus YLR039C, strain RIC1, stronger effect = lower value 1.05 | locus YLR058C, strain SHM2 (second series), stronger effect = lower value 0.995 | locus YLR085C, strain ARP6, stronger effect = lower value 0.992 | locus YLR262C, strain YPT6, stronger effect = lower value 0.967 | locus YML094W, strain GIM5, stronger effect = lower value 0.989 | locus YMR219W, strain ESC1, stronger effect = lower value 0.993 | locus YMR263W, strain SAP30, stronger effect = lower value 0.966 | locus YNL153C, strain GIM3, stronger effect = lower value 1.02 | locus YNL298W, strain CLA4 (second series), stronger effect = lower value 1.03 | locus YNL322C, strain KRE1, stronger effect = lower value 1 | locus YNR030W, strain Alg12, stronger effect = lower value 1.02 | locus YPL055C, strain LGE1, stronger effect = lower value 0.91 | locus YPL241C, strain CIN2, stronger effect = lower value 1 | locus YPR135W, strain CTF4, stronger effect = lower value 1.01

O=C(Oc1ccc(C2SCCS2)cc1)c1cccs1
active: locus YFR019W, strain FAB1, stronger effect = lower value 0.689 | [2] 0.667 | locus YKL067W, strain YNK1, stronger effect = lower value 0.684 | locus YOR231W, strain MKK1, stronger effect = lower value 0.549 | locus YPL256C, strain CLN2, stronger effect = lower value 0.776
inactive: locus YAR019C, strain CDC15, stronger effect = lower value 1 | locus YBL105C, strain PKC1, stronger effect = lower value 1.01 | locus YBR135W, strain CKS1, stronger effect = lower value 0.997 | locus YBR136W, strain MEC1, stronger effect = lower value 1.01 | locus YBR160W, strain CDC28, stronger effect = lower value 1 | locus YDL017W, strain CDC7, stronger effect = lower value 0.999 | locus YDL028C, strain MPS1, stronger effect = lower value 0.993 | [1] 1.01 | locus YDL108W, strain KIN28, stronger effect = lower value 0.996 | locus YDL132W, strain cdc53, stronger effect = lower value 0.995 | locus YDL214C, strain PRR2, stronger effect = lower value 0.775 | locus YDR052C, strain DBF4, stronger effect = lower value 1.01 | locus YDR054C, strain cdc34, stronger effect = lower value 1 | locus YDR226W, strain ADK1, stronger effect = lower value 1 | locus YDR477W, strain SNF1, stronger effect = lower value 0.818 | locus YER123W, strain YCK3, stronger effect = lower value 0.812 | locus YER133W, strain GLC7, stronger effect = lower value 0.834 | locus YFL009W, strain cdc4, stronger effect = lower value 1 | locus YFL029C, strain CAK1, stronger effect = lower value 1.02 | locus YFR003C, strain YPI1, stronger effect = lower value 1.01 | locus YFR028C, strain CDC14, stronger effect = lower value 0.988 | locus YGR040W, strain KSS1, stronger effect = lower value 0.869 | locus YGR052W, strain FMP48, stronger effect = lower value 0.821 | locus YGR092W, strain DBF2, stronger effect = lower value 0.768 | locus YHR079C, strain IRE1, stronger effect = lower value 0.678 | locus YHR082C, strain KSP1, stronger effect = lower value 0.716 | locus YHR205W, strain SCH9, stronger effect = lower value 0.936 | locus YIL147C, strain SLN1, stronger effect = lower value 1 | locus YJL095W, strain BCK1, stronger effect = lower value 0.572 | locus YJL128C, strain PBS2, stronger effect = lower value 0.951 | locus YJL157C, strain FAR1, stronger effect = lower value 0.716 | locus YJR016C, strain ILV3, stronger effect = lower value 1 | locus YJR066W, strain TOR1 (second series), stronger effect = lower value 0.884 | locus YJR066W, strain TOR1, stronger effect = lower value 0.684 | locus YKL048C, strain ELM1, stronger effect = lower value 0.937 | locus YKL101W, strain HSL1, stronger effect = lower value 0.852 | locus YKL193C, strain SDS22, stronger effect = lower value 0.997 | locus YKL203C, strain TOR2, stronger effect = lower value 0.876 | locus YLR113W, strain HOG1, stronger effect = lower value 0.884 | locus YLR133W, strain CKI1, stronger effect = lower value 0.896 | locus YLR403W, strain SFP1, stronger effect = lower value 0.763 | locus YML070W, strain DAK1, stronger effect = lower value 0.726 | locus YMR001C, strain CDC5, stronger effect = lower value 1.01 | locus YMR205C, strain PFK2 (second series), stronger effect = lower value 0.805 | locus YMR277W, strain FCP1, stronger effect = lower value 1 | locus YNL006W, strain LST8, stronger effect = lower value 1 | locus YNL020C, strain ARK1, stronger effect = lower value 0.829 | locus YNL161W, strain CBK1, stronger effect = lower value 1 | locus YNL183C, strain NPR1, stronger effect = lower value 0.81 | locus YNL207W, strain RIO2, stronger effect = lower value 1 | locus YNL222W, strain SSU72, stronger effect = lower value 0.999 | locus YNL307C, strain MCK1 (second series), stronger effect = lower value 0.784 | locus YOL078W, strain AVO1, stronger effect = lower value 0.997 | locus YOL136C, strain PFK27, stronger effect = lower value 0.701 | locus YOR061W, strain CKA2, stronger effect = lower value 0.737 | locus YOR119C, strain RIO1, stronger effect = lower value 0.785 | locus YOR329C, strain SCD5, stronger effect = lower value 1.01 | locus YPL031C, strain PHO85, stronger effect = lower value 0.697 | locus YPL153C, strain RAD53, stronger effect = lower value 0.777 | locus YPL204W, strain HRR25, stronger effect = lower value 0.852 | locus YPL209C, strain IPL1, stronger effect = lower value 1.01 | locus YPR025C, strain CCL1, stronger effect = lower value 0.997 | locus YPR106W, strain ISR1, stronger effect = lower value 1.01 | locus YPR111W, strain DBF20, stronger effect = lower value 1 | strain NNK1, stronger effect = lower value 1.03 | strain TSCII, stronger effect = lower value 1.02
